SARS PLpro yeast: inhibitors of SARS-CoV papain-like protease in yeast | S. cerevisiae expressing SARS-CoV PLpro, growth rescue | Potency, µM (series often up to 32.9 µM), for inactives: top-dose activity, positive = growth rescue, usual class: activators | 330,000 compounds, 0.19% hits | AID 485353; note: potency is the fitted concentration of half-maximal effect; 0% is about no effect; nearly all actives have a fitted effect of over 55% in size
Shiga inhibitor: blocks Shiga toxin action in Vero cells; Vero cells, Shiga toxin protein synthesis inhibition reporter; inhibition, % at 38.7 µM; 290,000 compounds, 9.2% hits; AID 2315; in the data active = inhibition mostly above about 28%, no sharp cut-off; inactive = mostly below about 43%; note: 0% is about no effect
Cycloheximide cs: counter-screen hit for Shiga toxin inhibitors, cycloheximide; cell reporter, cycloheximide protein synthesis inhibition counterscreen; max response, %; 300,000 compounds, 12% hits; AID 2314; in the data active = max response mostly above about 13%, no sharp cut-off; inactive = mostly below about 14%; note: read at 38.3 µM for the half of the compounds with a filed dose; 0% is about no effect
Pf growth 48h: inhibits P. falciparum growth in the first generation, 48 h. P. falciparum luciferase growth in erythrocytes, 48 h. Potency, µM (top dose mostly 28.7 µM), for inactives: at the highest dose activity change, negative = inhibition, hits mostly inhibitors. 310,000 compounds, 5.9% hits. AID 504832; active = well fitted inhibition curve with a large enough effect; inconclusive = small, poorly fitted or top-dose-only effect, or another doubt; inactive = no such curve, though single readings can be large or run the other way; note: potency is the fitted concentration of half-maximal effect; % is set by controls: 0 for no effect and ±100 for the full control effect
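Cell-based growth assay: transgenic P. falciparum expressing firefly luciferase, cultured in red cells within RPMI 1640 containing 0.5% w/v Albumax, 24 mM bicarbonate and gentamycin. A drop in luciferase activity indicates inhibition.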
Pf growth 96h: P. falciparum growth inhibition at 96 hours; P. falciparum luciferase reporter growth, 96 h; Potency, µM (top dose mostly 28.7 µM), inactives show top-dose activity change, negative = inhibition, actives largely listed as inhibitors; 320,000 compounds, 6.9% hits; active = well fitted inhibition curve with a large enough effect; inconclusive = small, poorly fitted or top-dose-only effect, or another doubt; inactive = no such curve, though single readings can be large or run the other way; note: potency is the fitted concentration of half-maximal effect; % is set by controls: 0 for no effect and ±100 for the full control effect
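Infected RBCs, 2% Hct / 0.05% parasitemia final; luciferase-reporter P. falciparum; cpd 96 h, 37 C, 5% CO2; luciferase detection reagent; luminescence.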
NS1 inh: blocks influenza NS1 protein function | 270,000 compounds, 0.4% hits | Potency, µM (highest dose often 46.1 µM), without a hit: at the top dose activity, positive = more growth | AID 2326; note: potency is the fitted concentration of half-maximal effect; actives are rising curves; nearly all actives have a fitted effect of over 50% in size
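Growth recovery, yeast-based: influenza A NS1 expressed in S. cerevisiae causes slow growth, and suppressors are detected by OD600. The parent strain without NS1 is used as positive control.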
Starred values were filed as active, the others as inactive; ? = inconclusive; . = no result given; ! = not confirmed by another sample; [ ] = remark or other dose. Shown are actives, neighbours in structure and some others; about 21% of the full set was active somewhere. Unless noted, calls come from the whole dose curve.

SMILES	SARS PLpro yeast	Shiga inhibitor	Cycloheximide cs	Pf growth 48h	Pf growth 96h	NS1 inh
O=C(CCS(=O)(=O)c1ccccc1)Nc1cccc(-c2nc3ccccc3s2)c1	24%	79*	57*	42%	-11%	-1%
Cc1ccc([N+](=O)[O-])c(OCC(=O)OCC(=O)c2ccccc2)c1	-22%	-9	-2	11%	0.93µM*	-10%
COCCN=c1scc(-c2cc(OC)c(OC)c(OC)c2)n1/N=C/c1c(C)[nH]c2ccccc12	-19%	-3	-1	7.4µM*	2.6µM*	?
CN1C(C)(C)CC(=NOC(=O)c2ccccc2)CC1(C)C	3%	-7	-3	-20%	10µM*	-2%
Cn1c(CSc2nc3ccccc3n2C)nc2ccccc21	-5%	48	19*	28%	14%	-38%
CCn1c(N2CCN(C(=O)C34CC5CC(CC(C5)C3)C4)CC2)nc2ccccc21	-2%	-2	-1	13µM*	.	-29%
O=C(CN1CCN(c2ccc(C(F)(F)F)cn2)CC1)NCc1ccc2c(c1)OCO2	0%	14	8	0%	?	-1%
CN(/C=C1/C(=O)CNC1=O)CCO	-1%	18	12	167%	-4%	.
Cc1cc(=O)oc2cc(NC(=O)c3c(Cl)cnn3C)ccc12	1%	22	6	29%	68%	-3%
Cc1cc(C(=O)COC(=O)C2=NNC(=O)CC2)c(C)n1-c1ccccc1	-2%	38*	29*	13%	.	3%
Cc1nn(-c2ccc(Cl)cc2)c(=O)c2ccccc12	0%	98*	48*	74%	123%	-1%
Cc1ccc(S(=O)(=O)Nc2ncnc3ccccc23)cc1	-1%	27	16	26%	35%	-8%
CCOC(=O)C1CCCN(C(=O)CCn2nnnc2CN2CCOCC2)C1 (stereo not given)	0%	-5	8	42%	6%	2%
Cc1ccc(OCC(=O)NCCCNC(=O)c2cnccn2)cc1C	2%	3	3	?	-7%	-1%
Cc1ccc(NC(=O)c2ccc(C)cc2)cc1	4%	.	.	129%	163%	.
CCCNC(=O)C1CN(S(=O)(=O)c2ccccc2)CCN1S(=O)(=O)c1ccccc1 (stereo not given)	-1%	-3	1	-28%	.	-7%
CCc1ccc(C(=O)c2cn(CC(=O)Nc3cccc(OC)c3)c3ccc(OC)cc3c2=O)cc1	6%	.	.	12µM*	2.9µM*	.
Cc1cc(S(=O)(=O)NCC(C)C)ccc1OCC(=O)NCc1ccccn1	.	-12	0	2%	.	0%
CCNC(=S)N(CCc1c(C)[nH]c2ccc(C)cc12)Cc1cccnc1	-1%	5	0	?	?	5%
O=C(NCc1cccc(C(F)(F)F)c1)C1CCC(=O)N(C2CCCCCC2)C1 (stereo not given)	-4%	2	-3	6%	-16%	8%
c1ccc(-n2nnnc2-n2nnc3ccccc32)cc1	-1%	-19	-5	-7%	?	-3%
COc1cccc(C2CC(c3cccc(Br)c3)n3ncnc3N2)c1 (stereo not given)	4%	-9	-2	-5%	12µM*	-20%
CCN1CNC(=S)N(C(C)c2ccccc2)C1 (stereo not given)	-11%	-5	-4	7%	27%	4%
Nc1nc2ccccc2n1/N=C/c1ccc2c(c1)OCO2	1%	91*	32*	-22%	-24%	?
O=C(NCC1CCCO1)c1ccc(Br)c(S(=O)(=O)N2CCOCC2)c1 (stereo not given)	-5%	.	.	?	1.3µM*	.
SMILES	SARS PLpro yeast	Shiga inhibitor	Cycloheximide cs	Pf growth 48h	Pf growth 96h	NS1 inh
COc1ccc(C2CC(O)(c3ccccc3)Oc3cc(OC)cc(OC)c32)cc1 (stereo not given)	-10%	25	22*!	?	?	28%
Cc1ccc(C(=O)O)c(C(=O)Nc2nc3ccccc3s2)c1	?	-2	2	.	34%	9%
CC1CCC(NC(=O)c2ccc(-n3cncn3)c([N+](=O)[O-])c2)CC1 (stereo not given)	0%	.	.	4%	26%	.
CCC(C)(C)NC(=O)CN(C(=O)c1csnn1)c1ccccc1-c1ccccc1	1%	-2	-2	?	25%	-10%
CC(=O)Nc1ccc(NC(=O)CCN2C(=O)c3ccccc3C2=O)cc1	3%	.	2	45%	?	20%
CCCCNC(=O)Cc1cc(=O)[nH]c(=O)[nH]1	0%	-4	-4	3%	20%	1%
O=C(OCc1nnc(-c2ccccc2)o1)c1ccc(CO)cc1	4%	30	16	-14%	9%	.
O=C(NCCc1ccccc1)c1cc2sccc2n1Cc1ccccc1	2%	19	15	?	?	5%
CCOc1ccc2[nH]c(=O)c(C(c3nnnn3Cc3ccco3)N3CCN(C)CC3)cc2c1 (stereo not given)	-5%	96*	29*	?	?	-61%
CC(=O)c1c(C)[nH]c(C(=O)Nc2ccc(C)c(C)c2)c1C	-10%	65*	36*	.	27%	3%
COc1ccc(-c2nc(Cn3c(SCc4ccc(F)cc4)nc4ccncc43)c(C)o2)cc1OC	-3%	-14	-4	.	?	10%
COc1ccc(O)c(C2=Nc3ccccc3N=C(c3ccco3)C2)c1	-5%	32	8.7*	-29%	-21%	-28%
Cn1c2cc(B(O)O)sc2c2cnn(Cc3c(F)cccc3F)c(=O)c21	3%	.	.	?	?	.
O=C(Nc1cccc([N+](=O)[O-])c1)Nc1ccc2c(c1)CCC2	-2%	30	12*	-11%	61%	0%
Cc1ccc(C(=O)N/N=C\C2CC=CCC2)cc1[N+](=O)[O-] (stereo not given)	-4%	-5	8	26%	-6%	-11%
O=c1c(O)c(-c2ccc(O)c(O)c2)oc2cc(O)cc(O)c12	-4%	25	30*	?	-5%	-8%
Cc1ccc([N+](=O)[O-])cc1N/C=C/C(=O)c1ccco1	2%	125*	65*	32%	64%	-2%
O=C(Nc1ccc(-c2csc(Nc3cccc(C(F)(F)F)c3)n2)cc1)c1cc([N+](=O)[O-])cc(C(F)(F)F)c1	1%	-4	-10	0.83µM*	0.47µM*	14%
CN1CCN(c2ccccc2NC(=O)c2ccc(-c3ccc(Br)cc3)o2)CC1	-4%	17	-4	13µM*	4%	4%
CC1(C)CC(=O)C(C2=NC3(CCCCCC3)Cc3ccccc32)=C(O)C1	-1%	-14	1	?	?	-4%
COc1cccc(CN2CCCC(CNC(=O)c3ccc(F)cc3)C2)c1OC (stereo not given)	0%	-35	-1	-11%	-4%	-5%
CCCNC(=O)c1ccc(N2CCC3(CC2)CC(c2ccccc2)=NO3)c(N)c1	0%	10	-3	?	?	19%
Cc1ccc2c(c1)N(Cc1ccncc1)C(=O)C(C)O2 (stereo not given)	0%	-10	-1	-14%	1%	-11%
CCOc1ccc(CN2CCN(C(=O)c3cccc(F)c3)CC2)cc1	-6%	-4	-1	-2%	-15%	4%
Cc1cc2c3ccccc3ncn2n1	0%	-8	-5	8%	40%	-2%
COC(=O)[C@@]12CCCN1[C@H](c1ccc(-c3ccccc3)c(OC)c1)[C@H]1C(=O)N(C)C(=O)[C@H]12	-21%	.	.	.	.	.
Cc1ccsc1/C=N/NC(=O)c1nnn(-c2nonc2N)c1C	-1%	20	12*	24%	?	-4%
Cc1ccc(S(=O)(=O)Nc2ccccc2C(=O)Nc2nc(-c3ccc(F)cc3)cs2)cc1	-92%	9	6	13µM*	?	-60%
Cc1ccc(Cc2nnc3n(-c4ccccc4)nc(C(=O)c4ccccc4)n3c2=O)cc1	7%	-2	-4	13µM*	13µM*	3%
CCN1CCN(c2ccc(NC(=O)c3cc(OC)c(OC)c(OC)c3)cc2)CC1	-3%	-9	-1	6%	-66%	-3%
